Cruzain noTriton: blocks cruzain activity in detergent-free assay. P25779. purified cruzain, Z-FR-AMC fluorescence, no detergent. Potency, µM, for the others: max response, negative = inhibition, usual class: inhibitors. actives 2.3% (n = 200,000);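 further: plate controls were enzyme without inhibitor for no effect and buffer without enzyme for full effect; nearly all actives have a fitted effect of over 40% in size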
Target sequence (P25779 123-467 limits assumed): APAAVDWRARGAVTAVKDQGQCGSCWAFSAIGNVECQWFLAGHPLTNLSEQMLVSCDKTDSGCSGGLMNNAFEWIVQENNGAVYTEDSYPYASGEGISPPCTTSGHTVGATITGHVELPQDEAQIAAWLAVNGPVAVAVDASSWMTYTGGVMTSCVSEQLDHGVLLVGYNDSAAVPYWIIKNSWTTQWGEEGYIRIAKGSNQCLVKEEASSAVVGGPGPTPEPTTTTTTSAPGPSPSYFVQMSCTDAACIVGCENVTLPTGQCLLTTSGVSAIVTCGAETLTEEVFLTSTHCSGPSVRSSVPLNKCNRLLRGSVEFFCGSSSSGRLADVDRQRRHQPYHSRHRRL
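Purified cruzain at 1.5 nM, pre-incubated 15 min with compound at room temperature in 100 mM sodium acetate pH 5.5, 5 mM DTT, 0.00005% Triton X-100. Reaction started with 2 uM Z-FR-AMC; AMC fluorescence increase over 60 s gives rate.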
Cruzain inh Det: cruzain (T. cruzi) inhibition with detergent; P25779; purified cruzain, Z-FR-AMC fluorescence, 0.01% Triton; Potency, µM, for the others: max response, negative = inhibition, hits mostly inhibitors; actives 0.43% (n = 200,000); AID 1478;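 further: plate controls were neutral wells for no effect and buffer without enzyme for full effect; nearly all actives have a fitted effect of over 40% in size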
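Enzyme 1.5 nM, Z-FR-AMC 2 uM, NaOAc 100 mM pH 5.5, DTT 5 mM, Triton X-100 0.01%; 15 min RT compound preincubation; kinetic ex360/em450, 60 s delta.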
Starred values were filed as active, the others as inactive; u = inconclusive. Most compounds without a hit are left out; they make up all but 2.5% or so of the library. The call rests on the fitted dose curve; in most records, active means well fitted curve in the direction sought with a large enough effect; inconclusive means small, poorly fitted or top-dose-only effect, or another doubt; inactive means no such curve, though single readings can be large; an effect the other way counts as inactive or inconclusive. Potency means the concentration at half of the fitted maximal effect.

SMILES	Cruzain noTriton	Cruzain inh Det
CC1CCN(S(=O)(=O)c2ccc(S(=O)(=O)NCc3ccccc3)cc2)CC1	16µM*	4%
O=C(NCc1cccs1)c1ccc2c(c1)N(Cc1ccccc1Cl)C(=O)c1ccccc1S2	u	-1%
COc1ccc(CNC(=O)COC(=O)c2ccc3c(c2)OCCO3)cc1	-1%	0%
COc1cc(NC(=O)N2CCc3c(sc4c3CCCC4)C2c2ccccc2)cc(OC)c1OC (centres undefined)	u	-3%
CCOC(=O)CSc1nc2ccc(NC(=O)c3ccc(F)cc3)cc2s1	-14%	-3%
COc1ccccc1NC(=O)CSc1nc(-c2ccc(C(C)(C)C)cc2)c(C#N)c(=O)[nH]1	u	25µM*
CCN(CC)c1ccc(/C=N/N(c2ccccc2)c2ccccc2)c(O)c1	u	-4%
COc1ccc(-c2nnc(SCC(=O)c3ccc([N+](=O)[O-])cc3)o2)cc1OC	11%	0%
COc1ccc2ncc3c(-c4ccc(C)c(C)c4)nn(CC(=O)NC4CCCCC4)c3c2c1	2%	-3%
Cc1nn(C(=O)c2ccco2)c(C)c1CN1C(=O)c2ccccc2C1=O	-3%	2%
CC(C)c1ccc(NC(=O)COc2nnc(-c3cccs3)c(-c3cccs3)n2)cc1	5%	-7%
COc1cc(/C=N/Nc2ccc3ccccc3c2)ccc1OC(=O)c1ccco1	25µM*	0%
Cc1ccc(-c2nnc(Nc3cccc(Br)c3)c3ccccc23)cc1S(=O)(=O)N1CCCCC1	6.3µM*	-3%
Cc1ccc(C(=O)CSc2nc(C)cc(C)c2C(=O)Nc2cccc(C)c2)cc1	-3%	-6%
COc1ccccc1OCC(=O)Nc1cc(-c2ccc(C)cc2)no1	-6%	-8%
CC(=O)N1[C@H](Cc2ccccc2)C=C[C@]1(C)C(=O)O	-7%	-1%
COc1ccccc1N1CCN(S(=O)(=O)c2cc(-c3cc(C)no3)ccc2C)CC1	30%	-2%
O=S(=O)(Nc1ccc(-c2nc3cccnc3s2)cc1)c1cccs1	13µM*	-3%
CCOc1ccc(-c2nn(-c3ccccc3)cc2/C=C2\SC(=S)N(C3CCS(=O)(=O)C3)C2=O)cc1 (centres undefined)	7.9µM*	-12%
CCC1CCCCN1S(=O)(=O)c1ccc(NC(=O)c2nc(SC)ncc2Cl)cc1 (centres undefined)	-8%	-6%
O=C(CSc1ncnc2c1cnn2-c1ccccc1)Nc1ccc2c(c1)OCO2	-7%	2%
O=C(Nc1nc2cc(Cl)ccc2s1)C1CCCN(S(=O)(=O)c2cccc3cccnc23)C1 (centres undefined)	25µM*	-8%
Clc1cccc(-c2cc3nc4c(c(N5CCNCC5)n3n2)CCCC4)c1	25µM*	-5%
COc1ccccc1NC(=O)CSc1nc2c(oc3ccccc32)c(=O)n1-c1ccccc1F	-5%	-2%
OCCNc1nc(Nc2ccccc2)nc(Nc2ccccc2)n1	-10%	-6%
SMILES	Cruzain noTriton	Cruzain inh Det
COC(=O)c1c(-c2ccc(C)cc2)csc1NC(=S)NC(=O)c1ccc(F)cc1	13µM*	-2%
CCOC(=O)Nc1ccc2c(c1)Nc1ccccc1S2	25µM*	-11%
COc1cc2c(cc1NC(=O)C(C)N1CCN(S(=O)(=O)c3ccc(C)c(C)c3)CC1)oc1ccccc12 (centres undefined)	7.9µM*	2%
Cc1cc(C)cc(OCC(=O)N2CCC(c3nc4ccccc4o3)CC2)c1	23%	-6%
CC(C)CNC(=O)COC(=O)c1ccc([N+](=O)[O-])cc1Cl	-10%	0%
Fc1ccc(C2CC(c3ccco3)=NN2c2ccccc2)cc1 (centres undefined)	u	-3%
COc1ccc(Nc2nc(C)c3ccccc3n2)cc1	-4%	-5%
Cc1ccc(S(=O)(=O)N[C@H](CO)C(=O)O)cc1	4%	2%
CCCCCCc1cc2cc(S(=O)(=O)c3ccc(Cl)cc3)c(=O)oc2cc1O	13µM*	-5%
CC(=O)OCC1OC(n2cnc3c(=O)[nH]cnc32)C(OC(C)=O)C1OC(C)=O (centres undefined)	0%	1%
CCOc1ccc2nc(N3CCN(C(=O)CS(=O)(=O)c4ccc(F)cc4)CC3)sc2c1	6%	-6%
CC(C)c1nn2c(=O)cc(COC(=O)c3cccc(NC(=O)COc4ccc(F)cc4)c3)nc2s1	-4%	1%
O=C(NC1CCCC1)c1cc2c(ccc3ccccc32)o1	-4%	-15%
Cc1cccc(Nc2nnc(-c3ccc(C)c(S(=O)(=O)N4CCOCC4)c3)c3ccccc23)c1	-3%	-6%
COc1ccc(OC)c(NC(=O)c2ccc3c(=O)n(CCc4ccccc4)c(=S)[nH]c3c2)c1	10µM*	1%
Cc1cc(C)cc(NC(=O)CSc2oc(-c3ccco3)nc2S(=O)(=O)c2ccc(Cl)cc2)c1	-28%	-15%
COC(=O)c1ccccc1NC(=O)Cn1nnc2sc(-c3ccccc3)cc2c1=O	-7%	-4%
CCNc1ccc(-c2nc(-c3ccco3)no2)cc1[N+](=O)[O-]	-15%	-1%
OC[C@@H]1[C@@H](c2ccc(Cl)cc2)C(c2ccc(F)cc2)=NN1c1ccccc1	25µM*	0%
